Results published in PubChem BioAssay (NCI).
Compounds without any hit were thinned out: in the full panel of roughly 79,000, 15% have a hit. Calls of active or inactive are those of the source. No stated cut-off is given here; in the data, active means growth inhibition above about 70%; inactive means the rest.

Key:
[1] = NCI Yeast Anticancer Drug Screen. Data for the rad52 strain (AID 147);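 further: 0% = growth of vehicle-treated control cultures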; conditions: S. cerevisiae rad52 mutant growth inhibition, stronger effect = higher value
Summary of the method: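 Inhibition of yeast growth, referenced to vehicle controls, was the measured output for a strain with defective DNA damage repair.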

[2] = NCI Yeast Anticancer Drug Screen. Data for the wt1 strain (AID 149);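 further: 0% = growth of vehicle-treated wt1 cultures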; conditions: S. cerevisiae wt1 strain (SPY 50644) growth inhibition, stronger effect = higher value
Summary of the method: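 Yeast wt1 strain exposed to compounds; growth inhibition measured relative to vehicle-treated controls.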

[3] = NCI Yeast Anticancer Drug Screen. Data for the rad50EPP+ strain (AID 151);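 further: 0% = growth of vehicle-treated control cultures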; conditions: S. cerevisiae rad50 mutant strain, stronger effect = higher value
Summary of the method: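 Genetically defined yeast (rad50EPP+, DNA damage repair alteration) is grown with compound, and inhibition of growth is expressed relative to vehicle-treated controls.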

[4] = NCI Yeast Anticancer Drug Screen. Data for the mgt1 strain (AID 153); conditions: S. cerevisiae mgt1 mutant growth inhibition, stronger effect = higher value
Summary of the method: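 In the mgt1 strain, test compounds were added and growth inhibition was determined relative to vehicle-treated controls.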

[5] = NCI Yeast Anticancer Drug Screen. Data for the rad50 strain (AID 155);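 further: 0% = growth of vehicle-only cultures of the same strain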; conditions: S. cerevisiae rad50 strain growth inhibition, stronger effect = higher value
Summary of the method: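 Yeast carrying a defined DNA repair defect were exposed to test compounds, and growth was compared with vehicle-treated controls to give percent inhibition.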

[6] = NCI Yeast Anticancer Drug Screen. Data for the mec2-1 strain (AID 157); conditions: S. cerevisiae mec2-1 strain, stronger effect = higher value
Summary of the method: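 Each compound was tested on mec2-1 yeast, a strain altered in DNA damage repair or cell cycle control. Growth inhibition is reported relative to vehicle.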

[7] = NCI Yeast Anticancer Drug Screen. Data for the rad14 strain (AID 159);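 further: 0% = growth of vehicle-treated control cultures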; conditions: S. cerevisiae rad14 strain growth inhibition, stronger effect = higher value
Summary of the method: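 Yeast cells carrying a defined DNA-repair defect were exposed to compounds, and growth inhibition was calculated relative to vehicle-treated control cultures.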

[8] = NCI Yeast Anticancer Drug Screen. Data for the sgs1 mgt1 strain (AID 161);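 further: 0% = growth of cultures given vehicle only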; conditions: S. cerevisiae sgs1 mgt1 strain, stronger effect = higher value
Summary of the method: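 Read-out: growth inhibition vs vehicle controls. Cells: mutant yeast strain deficient in DNA damage repair.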

[9] = NCI Yeast Anticancer Drug Screen. Data for the CLN2oe strain (AID 163);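 further: 0% = growth of vehicle-only control cultures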; conditions: S. cerevisiae CLN2oe strain, stronger effect = higher value
Summary of the method: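 First, the altered yeast strain was treated with each compound; second, its growth was measured; finally, inhibition was derived by comparison with vehicle controls.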

[10] = NCI Yeast Anticancer Drug Screen. Data for the cln2 rad14 strain (AID 165);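 further: 0% = growth equal to vehicle treated cultures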; conditions: S. cerevisiae cln2 rad14 strain, stronger effect = higher value
Summary of the method: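 Test compounds were added to cln2 rad14 yeast cultures; inhibition of growth was then determined by comparison with vehicle treatment.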

[11] = NCI Yeast Anticancer Drug Screen. Data for the bub3 strain (AID 167); conditions: S. cerevisiae bub3 mutant strain, stronger effect = higher value
Summary of the method: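 Compounds were applied to a genetically altered yeast strain carrying a cell-cycle control defect. Growth inhibition was scored against vehicle-treated controls.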

[12] = NCI Yeast Anticancer Drug Screen. Data for the wt2 strain (AID 169);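 further: 0% = growth of vehicle-treated yeast cultures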; conditions: S. cerevisiae wt2 strain growth inhibition, stronger effect = higher value
Summary of the method: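 The panel's yeast strains carry defined changes in DNA repair or cell cycle genes. Each strain is grown with compound, and growth loss is scored relative to vehicle.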

[13] = NCI Yeast Anticancer Drug Screen. Data for the mlh1 strain (AID 171);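 further: 0% = growth of vehicle-treated control cultures of the same strain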; conditions: S. cerevisiae mlh1 strain growth inhibition, stronger effect = higher value
Summary of the method: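 Inhibition values reflect reduced yeast growth in the presence of compound, referenced to vehicle controls, using a strain chosen for its alteration in DNA repair or cell cycle control.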

[14] = NCI Yeast Anticancer Drug Screen. Data for the sgs1 strain (AID 173);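 further: 0% = growth of vehicle-only control cultures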; conditions: S. cerevisiae sgs1 mutant, stronger effect = higher value
Summary of the method: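 Vehicle-treated cultures served as reference for growth inhibition of a yeast strain altered in DNA damage repair or cell cycle control after compound exposure.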

[15] = NCI Yeast Anticancer Drug Screen. Data for the mlh1 rad18 strain (AID 175); conditions: S. cerevisiae mlh1 rad18 strain growth inhibition, stronger effect = higher value
Summary of the method: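 Inhibition values reflect reduced growth of mutant yeast versus vehicle-treated controls following compound exposure; the mutations affect DNA damage repair.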

[16] = NCI Yeast Anticancer Drug Screen. Data for the rad18 strain (AID 177); conditions: S. cerevisiae rad18 mutant growth inhibition, stronger effect = higher value
Summary of the method: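 Steps: expose repair-mutant yeast to compound; measure growth; express as inhibition relative to vehicle control.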

[17] = at 5.0 µM (retest, dose inferred, filed as 0.5)
[18] = at 50.0 µM (retest, dose inferred, filed as 5.0)

Measured: growth inhibition

CC(=O)SC(C[N+](=O)[O-])c1ccccc1 (stereo unspecified)
inactive: [1]; at 1.2 µM 55% | [2]; at 1.2 µM 0% | [2]; at 3.7 µM 0% | [2]; at 11.0 µM 17% | [4]; at 1.2 µM 1% | [4]; at 3.7 µM 4% | [4]; at 11.0 µM 18% | [6]; at 1.2 µM 5% | [6]; at 3.7 µM 17% | [6]; [17] -15% | [6]; at 11.0 µM 52% | [7]; at 1.2 µM 14% | [7]; at 3.7 µM 28% | [7]; at 11.0 µM 42% | [8]; [17] -7% | [9]; at 1.2 µM 7% | [9]; at 3.7 µM 19% | [9]; at 11.0 µM 38% | [10]; [17] -20% | [10]; at 50.0 µM 31.1% | [11]; at 1.2 µM 23% | [11]; at 3.7 µM 30% | [11]; [17] 8% | [11]; at 11.0 µM 68% | [12]; at 1.2 µM -3% | [12]; at 3.7 µM -4% | [12]; at 11.0 µM 14% | [13]; at 1.2 µM 5% | [13]; at 3.7 µM 11% | [13]; at 11.0 µM 33% | [14]; at 1.2 µM 15% | [14]; at 3.7 µM 41% | [14]; at 11.0 µM 62% | [15]; [17] -37% | [16]; at 1.2 µM 19% | [16]; at 3.7 µM 33% | [16]; at 11.0 µM 55%
active: [1]; at 3.7 µM 76% | [1]; at 11.0 µM 88% | [1]; at 33.0 µM 99% | [1]; at 100.0 µM 99% | [2]; at 33.0 µM 95% | [2]; at 100.0 µM 100% | [3]; at 1.2 µM 89% | [3]; at 3.7 µM 92% | [3]; at 11.0 µM 95% | [3]; at 33.0 µM 99% | [3]; at 100.0 µM 99% | [4]; at 33.0 µM 81% | [4]; at 100.0 µM 100% | [5]; at 1.2 µM 81% | [5]; at 3.7 µM 92% | [5]; [17] 87% | [5]; at 11.0 µM 96% | [5]; at 33.0 µM 99% | [5]; [18] 98% | [5]; at 50.0 µM 99.2% | [5]; at 100.0 µM 99% | [6]; at 33.0 µM 94% | [6]; [18] 99% | [6]; at 50.0 µM 99.6% | [6]; at 100.0 µM 100% | [7]; at 33.0 µM 98% | [7]; at 100.0 µM 99% | [8]; [18] 98% | [8]; at 50.0 µM 95.8% | [9]; at 33.0 µM 78% | [9]; at 100.0 µM 99% | [10]; [18] 98% | [11]; at 33.0 µM 97% | [11]; [18] 98% | [11]; at 50.0 µM 95.2% | [11]; at 100.0 µM 99% | [12]; at 33.0 µM 99% | [12]; at 100.0 µM 99% | [13]; at 33.0 µM 96% | [13]; at 100.0 µM 99% | [14]; at 33.0 µM 100% | [14]; at 100.0 µM 99% | [15]; [18] 98% | [15]; at 50.0 µM 99.5% | [16]; at 33.0 µM 93% | [16]; at 100.0 µM 99%

CC1OC(O[C@H]2/C=C/C=C/C=C/C=C/C=C/C=C/C=C/[C@H](C)[C@@H](O)[C@@H](C)[C@H](C)OC(=O)C[C@H](O)C[C@H](O)CC[C@@H](O)[C@H](O)C[C@H](O)C[C@]3(O)C[C@H](O)[C@@H](C(=O)O)[C@H](C2)O3)C(O)C(N)C1O (stereo partly specified)
inactive: [1]; at 1.2 µM 2% | [1]; at 3.7 µM 45% | [2]; at 1.2 µM 2% | [2]; at 3.7 µM 13% | [3]; at 1.2 µM 25% | [4]; at 1.2 µM 17% | [4]; at 3.7 µM 57% | [5]; at 1.2 µM 19% | [5]; at 3.7 µM 61% | [5]; [17] 18% | [6]; at 1.2 µM -2% | [6]; at 3.7 µM 28% | [6]; [17] 32% | [7]; at 1.2 µM 2% | [7]; at 3.7 µM 23% | [8]; [17] 25% | [9]; at 1.2 µM 2% | [9]; at 3.7 µM 23% | [10]; [17] 50% | [11]; at 1.2 µM -19% | [11]; at 3.7 µM 19% | [11]; [17] 14% | [12]; at 1.2 µM -65% | [12]; at 3.7 µM -3% | [13]; at 1.2 µM 7% | [14]; at 1.2 µM 10% | [14]; at 3.7 µM 50% | [15]; [17] 47% | [16]; at 1.2 µM -20% | [16]; at 3.7 µM 35%
active: [1]; at 11.0 µM 98% | [1]; at 33.0 µM 98% | [1]; at 100.0 µM 98% | [2]; at 11.0 µM 98% | [2]; at 33.0 µM 98% | [2]; at 100.0 µM 98% | [3]; at 3.7 µM 97% | [3]; at 11.0 µM 99% | [3]; at 33.0 µM 99% | [3]; at 100.0 µM 98% | [4]; at 11.0 µM 98% | [4]; at 33.0 µM 99% | [4]; at 100.0 µM 98% | [5]; at 11.0 µM 98% | [5]; at 33.0 µM 98% | [5]; [18] 99% | [5]; at 50.0 µM 99.1% | [5]; at 100.0 µM 97% | [6]; at 11.0 µM 98% | [6]; at 33.0 µM 98% | [6]; [18] 99% | [6]; at 50.0 µM 99.4% | [6]; at 100.0 µM 98% | [7]; at 11.0 µM 95% | [7]; at 33.0 µM 97% | [7]; at 100.0 µM 98% | [8]; [18] 99% | [8]; at 50.0 µM 99.2% | [9]; at 11.0 µM 98% | [9]; at 33.0 µM 98% | [9]; at 100.0 µM 98% | [10]; [18] 99% | [10]; at 50.0 µM 99.1% | [11]; at 11.0 µM 98% | [11]; at 33.0 µM 98% | [11]; [18] 99% | [11]; at 50.0 µM 98.8% | [11]; at 100.0 µM 98% | [12]; at 11.0 µM 96% | [12]; at 33.0 µM 98% | [12]; at 100.0 µM 98% | [13]; at 3.7 µM 78% | [13]; at 11.0 µM 98% | [13]; at 33.0 µM 98% | [13]; at 100.0 µM 98% | [14]; at 11.0 µM 99% | [14]; at 33.0 µM 99% | [14]; at 100.0 µM 99% | [15]; [18] 99% | [15]; at 50.0 µM 98.7% | [16]; at 11.0 µM 97% | [16]; at 33.0 µM 98% | [16]; at 100.0 µM 97%
